High-throughput results as filed in PubChem.
BoNT-F LC inh: blocks Botulinum neurotoxin F light chain protease | Multiplex microsphere protease cleavage assay, flow cytometry | inhibition, % at 10 µM | 0.22% of 360,000 active; in the data active means inhibition above about 35%, passing the limit was not always enough; inconclusive means no clear call, values can overlap the other calls; further: plate controls were buffer without enzyme for full effect and enzyme alone for no effect
Anthrax LF inh2: anthrax lethal factor protease inhibition; multiplex microsphere protease cleavage assay, LF; 0.12% of 360,000 active; inhibition, % at 10 µM; P15917; AID 588501; further: plate controls were buffer without enzyme for full effect and enzyme alone for no effect
BoNT-A LC inh2: BoNT A light chain protease inhibition. inhibition, % at 10 µM. AID 588499. 0.17% of 360,000 active. multiplex microsphere protease substrate cleavage, flow cytometry; further: plate controls were buffer without enzyme for full effect and enzyme alone for no effect
Bead autofluor: flagged as autofluorescent in microsphere protease counterscreen | compound autofluorescence counterscreen, microsphere flow cytometry; active compounds read high | fluorescence intensity (concentration not given with the values) | AID 624483 | 3.1% of 360,000 active; in the data active means fluorescence intensity above about 16000; inconclusive means no clear call, values can overlap the other calls
CCHFV vOTU inh: blocks the CCHF virus ovarian tumor domain protease; AID 651958; CCHFV vOTU protease, Pep-AMC fluorescence; 0.55% of 370,000 active; inhibition, % at 11.5 µM; in the data active means inhibition above about 30%; further: 0% = vehicle wells with enzyme and 100% = no enzyme wells
SARS 3CLpro inh: SARS-CoV 3CLpro protease inhibition; P0C6X7; recombinant SARS-CoV 3CLpro, quenched FRET peptide cleavage; inhibition, % at 6 µM; 0.14% of 290,000 active; AID 1706; in the data active means inhibition above about 12%
Starred values were filed as active, the others as inactive; ? = inconclusive; nt = not tested or not shown. Rows were chosen to be rich in hits. Some 3.9% of all compounds tested hit in one or more screens of this group. Unless noted, no stated cut-off is given here; in the data, active means inhibition above about 30%; inconclusive means no clear call, values can overlap the other calls; inactive means below that.

SMILES	BoNT-F LC inh	Anthrax LF inh2	BoNT-A LC inh2	Bead autofluor	CCHFV vOTU inh	SARS 3CLpro inh
COCCn1c(C2CCCCC2)nc2sc3ccccc3c(=O)c2c1=O	3	1	2	22628*	-1	-1
COc1ccc(C(C)=O)cc1CSc1nnc(-c2ccccc2O)n1-c1ccccc1	-2	-2	1	19750*	1	3
CCOc1cc2[nH]c(=S)n(CCCC(=O)N3CCC4(CC3)OCCO4)c(=O)c2cc1OCC	0	1	-1	22729*	-2	-3
COc1ccc(OC)c2c1cc(C(=O)N[C@@H](Cc1ccccc1)C(=O)O)n2C	-13	-15	-1	2993	4	1
O=C(COC(=O)CCc1ccccc1)Nc1ncc(Cl)cc1Cl	-1	-1	-1	16931*	-11	1
Nc1[nH]c(C(=O)c2ccccc2)c(-c2cccc(C(F)(F)F)c2)c1C(=O)c1c[nH]c2ccccc12	nt	nt	nt	nt	7	nt
CN1CCc2ccccc2C1C1CCNCC1 (stereo not given)	-9	-1	-5	24213*	-11	-1
COC(=O)c1ccc(NC(=O)CN2C(=O)CSC2=O)cc1	2	-4	-1	3231	2	0
O=C(Nc1ccc2c(c1)oc1ccccc12)c1cccnc1	-10	0	-1	3064	-3	7
Cn1sc(NC(=O)c2cccc(Cl)c2)nc1=O	1	-2	2	22807*	-6	-5
O=C(CN1C(=O)c2cccc3cccc1c23)NCc1ccc2c(c1)OCO2	-2	-1	?	23642*	-3	1
Cc1ccc(Cn2nnc3c(=O)[nH]c(C4CCCN(S(=O)(=O)c5ccccc5)C4)nc32)cc1 (stereo not given)	5	-1	0	4287	-7	0
CN(C)S(=O)(=O)c1c(Cl)cccc1Cl	1	0	1	23563*	-3	-3
COc1ccc2c(=O)c3c(=O)n(Cc4ccco4)c(-c4cc(OC)c(OC)c(OC)c4)nc3oc2c1	2	-1	1	16166*	-1	2
Cc1ccccc1Oc1ccc2c(c1)[C@@H]1C[C@H](N(C)C(=O)Nc3cc(Cl)cc(Cl)c3)[C@H]([C@H](C)O)C(=O)N1CC2	-9	0	0	3005	6	nt
Cc1ccc(S(=O)(=O)Nc2cc(C)cn(Cc3ccc(F)cc3)c2=O)cc1	6	-11	2	3794	19	3
Cc1cc(NC(=O)c2ccc(NS(=O)(=O)c3ccccc3)cc2)no1	nt	nt	nt	nt	0	nt
CC(C)(C)n1nnnc1C1c2ccccc2C(=O)N1CCc1c[nH]c2ccccc12 (stereo not given)	4	-2	1	6143	12	nt
Cc1ccccc1N1C(=O)C2ON(c3ccccc3)C(c3ccco3)C2C1=O (stereo not given)	5	0	-1	5344	0	10
CCOc1ccccc1-n1c(SCC(N)=O)nnc1-c1ccc(O)cc1	4	-1	2	19710*	14	-1
O=C(NCCN1CCOCC1)C1CCC(=O)N1Cc1ccc(F)cc1 (stereo not given)	-4	0	-1	24197*	-17	-2
O=C1N(Cc2ccccc2F)c2ccccc2C12OCCCO2	-3	-1	0	20831*	-8	2
CCn1c(=O)cc(OCC(=O)Nc2ccc(C)cn2)c2ccccc21	2	0	0	19603*	9	8
O=C(c1cc(C2CCCCN2S(=O)(=O)c2cccs2)on1)N1CCOCC1 (stereo not given)	-4	2	0	3461	6	nt
O=C(NCC12CC3CC(CC(C3)C1)C2)c1nn2cccnc2c1Cl	1	-4	0	16281*	-11	0
SMILES	BoNT-F LC inh	Anthrax LF inh2	BoNT-A LC inh2	Bead autofluor	CCHFV vOTU inh	SARS 3CLpro inh
C[C@@H]1CN([C@@H](C)CO)C(=O)CCCn2nncc2CO[C@@H]1CN(C)C(=O)Nc1ccccc1	0	-4	0	3703	1	nt
CC(Sc1nnc(NC2CC2)s1)C(=O)Nc1ccc(N2CCOCC2)cc1 (stereo not given)	0	-8	3	4779	9	nt
C=CCNC(=S)N/N=C1\CCS(=O)(=O)c2ccccc21	10	-12	1	3592	-5	1
S=c1[nH]nc(-c2cccnc2)n1/N=C/c1ccc(Br)s1	-4	-3	1	7393	26	-3
CC(C)Cn1cc(C(=O)NCCCN2CCCC2=O)c2c3ccccc3n(C)c2c1=O	-2	0	-1	16933*	-33	-5
O=S(=O)(c1cccc(S(=O)(=O)N2CCCC2)c1)N1CCCCC1	6	1	2	5469	2	0
COc1ccc(-c2cc(=O)oc3cc4occ(C)c4cc23)cc1	1	-2	1	22808*	-2	2
CN(C(=O)CSc1nnnn1-c1ccc(O)cc1)C1CCS(=O)(=O)C1 (stereo not given)	-6	0	0	2111	7	1
Cc1ccc(C(O)CCc2ccc(N)cc2)cc1 (stereo not given)	-8	-2	-3	3824	-4	-6
CCN1CCN(c2cc(N3CCN(C(=O)c4ccco4)CC3)c3c4c(onc24)-c2ccccc2C3=O)CC1	-64	-18	3	2890	nt	-3
CN(C)c1nc(N2CCN(c3ccccc3)CC2)c(C#N)c(=O)o1	-4	-4	0	5550	-2	6
O=S(=O)(c1ccc(Br)cc1Cl)N1CCCN(c2ccc(C(F)(F)F)cn2)CC1	12	3	0	3764	2	nt
COCCCNC(=O)c1ccc(C(=O)NCCCOC)cc1	-2	2	0	22526*	-17	-1
CCc1ccc(NC(=O)C(=O)NCc2ccccn2)cc1	1	-3	0	3240	-15	2
CCCCC(=O)N(Cc1ccc(-c2ccccc2-c2nn[nH]n2)cc1)[C@H](C(=O)O)C(C)C	nt	nt	nt	nt	nt	4
O=C(Cc1cccs1)NC1CCCCN(Cc2cccc(Cl)c2)C1=O (stereo not given)	nt	nt	nt	nt	8	nt
COc1cc2ccccc2cc1C(=O)Nc1ccc(Cc2ccncc2)cc1	-2	-1	-1	21333*	10	1
COc1ccccc1-c1c(C)oc2c(CN3CCN(CCO)CC3)c(O)ccc2c1=O	-9	-11	0	3251	-157	-2
COc1cccc(OCCCN2CCN(S(=O)(=O)c3ccc(NC(C)=O)cc3)CC2)c1	-2	-3	?	20823*	-8	-1
C=CCn1c(COc2ccccc2F)nnc1SCC(=O)NC(=O)NCc1ccco1	-7	-2	-1	6117	-16	0
CC(=O)c1cc(F)ccc1OCC(=O)N1CCCc2ccccc21	1	6	1	3361	2	3
CC(C)NC(=O)c1sc2nc3c(c(-c4cccs4)c2c1N)CN(C)CC3	-14	-3	1	2421	17	-4
FC(F)(F)/C(=N\P(=S)(N1CCOCC1)N1CCOCC1)N1CCOCC1	13	-9	?	17852*	nt	-5
Cc1ccc(/C=C2\CCOC2=O)cc1	35*	13	4	3611	-10	3
COc1cc(/C=N/NC(=O)COc2ccccc2C)ccc1OC(=O)c1cccs1	0	-2	?	22564*	-3	2
